Measurements reported in ChEMBL document CHEMBL3988442, “University of Dundee, Small-Polar-MMV Screening Library” (2021).
About 13,000 (27%) of roughly 48,000 compounds showed an effect of 50% or more. This is one part of the list.

Each molecule was assayed on Wolbachia pipientis (assay: Anti-Wolbachia Cell-Based Screen). Details: 5 µM.
Assay type: functional
Set-up: scale not given: in the data most compounds retested in dose-response had high values
With `CCCN1CCCC2(CCN(S(=O)(=O)N3CCC(OC)CC3)C2)C1=O` (centres undefined) the “Percent Effect” value was -17.89%. With `CN(C)c1ncc(-c2cncn2CCc2ccc3c(c2)OCCO3)cn1.Cl` the “Percent Effect” value was 96.16%. `Cc1nc(CN2CCc3ncnc(C4CCOC4)c3CC2)cs1.O=C(O)C(F)(F)F` (centres undefined) was tested, and the “Percent Effect” value was -5.983%. With `OC(COc1ccccc1)CN1CCc2c(ncn2C2CC2)C1` (centres undefined) the “Percent Effect” value was -5.117%. `O=C(NCC1(O)CCOc2ccccc21)Nc1ccccc1` (centres undefined) was tested, and the “Percent Effect” value was -14.8%. For `Cc1nc2cc(=O)[nH]n2c(C)c1CC(=O)Nc1ccc2ccccc2n1`, the “Percent Effect” value was -9.33%. With `O=C(NCCNc1ncccn1)c1cnc(-c2ccccc2)nc1` the “Percent Effect” value was 9.369%. With `COCCN(C)C(=O)c1cc2c(s1)CCN2C(=O)C1CC1` the “Percent Effect” value was 113.8%. In the case of `COc1ccnc(N2CCN(C(=O)Cc3csc(C)n3)CC2)n1`, the “Percent Effect” value is reported as 124.6%. `Cc1cc(Cc2ccccc2C)cc(C2CCCNC2)n1` (centres undefined) was tested, and the “Percent Effect” value was 111.5%. For `Cn1ccc(C(=O)N2CCN(c3nccs3)CC2)cc1=O`, the “Percent Effect” value was 97.2%. With `COCCNc1ncc(-c2cccc(OC)c2)c(-c2nccn2C)n1` the “Percent Effect” value was 73.04%. For `CN(CC1(O)CCCCC1)C1CCCN(Cc2noc(C3CC3)n2)C1` (centres undefined), the “Percent Effect” value was 0.01553%. `CCN(CC)CCNC(=O)c1ccc(Cl)c(NS(C)(=O)=O)c1` was tested, and the “Percent Effect” value was -1.52%. With `COCCN1CCN(C(=O)C[C@@H]2C[C@@H](C(C)C)[C@H](CC#N)C=C2C)CC1` the “Percent Effect” value was 7.225%. With `Cc1cnn(CC2CN(CC(=O)N3CCc4ccccc43)CCO2)c1` (centres undefined) the “Percent Effect” value was -2.09%. `COc1ccc(CNc2c(C)nn(C(C)C)c2C)cc1` was tested, and the “Percent Effect” value was -4.166%. `O=C(O)C(F)(F)F.O=C1N(CC2CC2)CCC12CCCN(c1ncc(F)cn1)C2` (centres undefined) was tested, and the “Percent Effect” value was 107.4%. With `COCC(=O)N1CCC(c2nc3ccc(-c4ccncc4)cn3n2)CC1.O=C(O)C(F)(F)F` the “Percent Effect” value was 3.081%. For `CN(C)C(=O)N1CC(C(=O)NCC2CC2)C2(CCOCC2)C1` (centres undefined), the “Percent Effect” value was 105.7%. `N#Cc1ccc(CN2CCCC(Cn3cncn3)C2)c(F)c1` (centres undefined) was tested, and the “Percent Effect” value was 10.83%. `COc1cccc(CNC(=O)CCC2=Nc3ccccc3S(=O)(=O)N2)c1` was tested, and the “Percent Effect” value was 114.6%. For `Cc1occc1C(=O)NCC(=O)NCCOc1ccc2c(c1)CCC2`, the “Percent Effect” value was 29.83%. In the case of `O=C(Cc1cccs1)NCC1(O)CCc2ccccc2C1` (centres undefined), the “Percent Effect” value is reported as 1.555%. With `Cc1cnn(CC(=O)NCC2(O)CCCc3ccccc32)c1` (centres undefined) the “Percent Effect” value was -1.481%. `O=C(Cc1csc(N2CCNC2=O)n1)NC(c1ccccc1)C1CC1` (centres undefined) was tested, and the “Percent Effect” value was -8.956%. `O=C(NC1CCN(c2ccccc2Br)C1)c1c[nH]nn1` (centres undefined) was tested, and the “Percent Effect” value was 111.1%. With `Cc1ncccc1CNCC1CCN(CC(O)c2ccccc2)CC1` (centres undefined) the “Percent Effect” value was 6.479%. With `CN(C(=O)C1CCOCC1)[C@@H]1CCC[C@@H](N2CCOCC2)[C@@H]1O` the “Percent Effect” value was 124.2%. `CC1(C)CCC(CC(=O)O)c2ccccc21` (centres undefined) was tested, and the “Percent Effect” value was 8.259%. With `Cc1cc(C)nc(NC2CCc3nc(C)nn3C2)n1` (centres undefined) the “Percent Effect” value was 12.23%. With `Cc1cnn(C2CCCN(C(=O)c3ccc4c(c3)CCC4)C2)c1` (centres undefined) the “Percent Effect” value was 100.4%. In the case of `CCC(C)(NCc1nnc(C(C)(C)C)o1)c1nccs1` (centres undefined), the “Percent Effect” value is reported as -1.916%. For `CCN1C[C@H]2C3(CCN(C(=O)NC(C)C)CC3)CC[C@@]2(C(=O)NC)C1.O=C(O)C(F)(F)F`, the “Percent Effect” value was -18.02%. With `c1ccn2c(C3CCCN3Cc3nc(C4CC4)no3)nnc2c1` (centres undefined) the “Percent Effect” value was 89.02%. With `c1ccc(N2CCC(c3ccncc3)CC2)cc1` the “Percent Effect” value was 167%. With `CN(Cc1ccc2nonc2c1)C(=O)c1ccc(C2CCCO2)s1` (centres undefined) the “Percent Effect” value was -9.176%. `CC(C)S(=O)(=O)NCC1CCCN(C(=O)c2ccc(F)cc2)C1` (centres undefined) was tested, and the “Percent Effect” value was -11.51%. For `N#CC1(C(=O)N2CCN(c3nccs3)CC2)CCCCC1`, the “Percent Effect” value was -10.71%. In the case of `CC(c1ccccc1)n1c(SCC(=O)O)nnc1-c1ccn[nH]1` (centres undefined), the “Percent Effect” value is reported as -4.886%. In the case of `NC(=O)c1cnn2c1NCC(CNCCCOc1ccccc1F)C2` (centres undefined), the “Percent Effect” value is reported as -5.67%. With `CCc1nsc(N2CCc3sccc3C2)n1` the “Percent Effect” value was 12.97%. With `Cc1ccc2c(c1)c(CNC(=O)C1CC(=O)N(C3CCCC3)C1)nn2C` (centres undefined) the “Percent Effect” value was -26.6%. In the case of `NC(=O)CC1CCN(CC(O)c2ccc(Br)cc2)CC1` (centres undefined), the “Percent Effect” value is reported as 25.42%. For `CSCc1ccc(N2CCC(C(O)Cc3ccccc3)CC2)nc1` (centres undefined), the “Percent Effect” value was 26.16%. In the case of `O=C(O)C(F)(F)F.O=C([C@H]1COC[C@H]2CN(C3CCOCC3)C[C@H]21)N1CCCO1`, the “Percent Effect” value is reported as 2.638%. For `CCn1cc(C2CCN(Cc3ccnc(N(C)C)c3)CC2)cn1`, the “Percent Effect” value was -12.62%. With `COc1ncc(CN(C)C2CCN(C(C)C)CC2)cn1` the “Percent Effect” value was 134.1%. For `CC(=O)c1ccc(OCC(=O)c2cccn2C)cc1`, the “Percent Effect” value was 104.8%. With `Cc1ccc(CN2CCN(c3ncccc3C(N)=O)CC2CCO)cc1` (centres undefined) the “Percent Effect” value was 0.06546%. For `CCC(=O)Nc1ccc(F)cc1OC`, the “Percent Effect” value was -5.571%. `Cc1nc(C(C)Nc2nc3c(s2)c(C)nn3C)n[nH]1` (centres undefined) was tested, and the “Percent Effect” value was 87.1%. For `CC(C)C[C@H](N)COc1cccc(F)c1Oc1ccccc1`, the “Percent Effect” value was 86.38%. With `Cc1ccc(-c2ccc(=O)n(CC(=O)Nc3nccs3)n2)cc1` the “Percent Effect” value was 124.1%. In the case of `CSc1nccn1-c1cccc(C(=O)NCCCN2CCOCC2)c1`, the “Percent Effect” value is reported as 1.615%. With `O=C(O)C(F)(F)F.O=C(O)C(F)(F)F.c1cc2c(cc1CN1CC[C@H]3[C@H]1CCN3CC1CC1)OCO2` the “Percent Effect” value was -18.3%. With `COc1cc(CNc2ccccc2Cl)ccc1OCC(=O)O` the “Percent Effect” value was 86.61%. With `COc1cc2c(cc1CN1C[C@@H](CN3CCOCC3)[C@@H](CO)C1)CCC2` the “Percent Effect” value was 3.11%. With `COc1c(C2CCCN2C(=O)c2ccc(Cl)o2)c(C)nn1C` (centres undefined) the “Percent Effect” value was 6.578%. In the case of `CCn1c(CC2CCN(C(=O)c3ccnn3C)CC2)n[nH]c1=O`, the “Percent Effect” value is reported as 13.3%. `CSCC[C@H](N)C(=O)NCc1cc2n(n1)CCCN(C1CCCCC1)C2` was tested, and the “Percent Effect” value was -4.094%. With `CNC(=O)CN(C)c1nc(-c2ccncc2)nc2c1CCN(C(C)=O)C2` the “Percent Effect” value was -5.976%. For `CCC(CC)(CNC(=O)OC(C)(C)C)NC(=O)C1CCOCC1`, the “Percent Effect” value was 5.998%. For `Cc1cn2c(n1)CCC(NS(=O)(=O)c1ccc(C)s1)C2` (centres undefined), the “Percent Effect” value was -1.096%. With `Cc1cnc(N2CCC3(CC2)CC(N(C)Cc2ccncc2)C3)nc1.O=C(O)C(F)(F)F.O=C(O)C(F)(F)F` the “Percent Effect” value was -8.3%. With `CCc1nnc(CN2CCCN(C(=O)c3ccccn3)CC2)o1` the “Percent Effect” value was -2.51%. In the case of `COc1ccc(CC2CN(C(=O)c3coc(C)n3)CCO2)cc1` (centres undefined), the “Percent Effect” value is reported as 123%. With `CN(C)Cc1cnc2n1CCN(C(=O)Cc1ccsc1)CC2.O=C(O)C(F)(F)F` the “Percent Effect” value was -7.652%. With `O=C(CCn1cncn1)NCC1CCCC1` the “Percent Effect” value was 2.005%. For `CNC(=O)c1ccc(-n2c(COCC(=O)O)nc3c(C)cccc32)o1`, the “Percent Effect” value was -7.772%. For `O=C(Nc1ccccc1)N1CCn2c(nnc2C2CCCN2)C1` (centres undefined), the “Percent Effect” value was 106.2%. For `CCOCC1CCCN(C(=O)NCc2ccc(-c3ccn[nH]3)cc2)C1` (centres undefined), the “Percent Effect” value was 107.6%. In the case of `CCCNC(=O)CSc1nnc2[nH]c(=O)cc(CC)n12`, the “Percent Effect” value is reported as -17.32%. With `CCOc1cc(C)nc(N2CCN(C(=O)CC)CC2)n1` the “Percent Effect” value was -2.122%. For `CN1CCN(C(=O)c2ccc3c(c2)[nH]c(=O)n3C2CCCC2)CC1`, the “Percent Effect” value was 14.39%. `Cc1cccc(CN2CCc3ncnc(N4CCN(C)CC4)c3CC2)n1.O=C(O)C(F)(F)F.O=C(O)C(F)(F)F` was tested, and the “Percent Effect” value was 101.7%. `Cc1nc(CNC(=O)NCc2cccnc2N(C)C)cs1` was tested, and the “Percent Effect” value was 95.24%. `CC1CN(C(=O)Nc2ccc(Cl)c(C(=O)NC3CC3)c2)CC(C)(C)O1` (centres undefined) was tested, and the “Percent Effect” value was -20.36%. `CN(C(=O)CN(Cc1cccc(O)c1)C1CCC(O)CC1)C1CC1` (centres undefined) was tested, and the “Percent Effect” value was 2.382%. `Cn1cc(CN2CCCC3(CCN(C(=O)c4cnccn4)C3)C2)cn1.O=C(O)C(F)(F)F.O=C(O)C(F)(F)F` (centres undefined) was tested, and the “Percent Effect” value was -36.61%. With `COC(=O)N1C[C@H]2CC[C@@H]1CN(Cc1cscn1)C2` the “Percent Effect” value was -5.87%. For `Cc1cc(C)n(C2CCN(S(C)(=O)=O)CC2)n1`, the “Percent Effect” value was 88.3%. `CCCc1nc(N2CCC(CCO)CC2)c2cnn(C)c2n1` was tested, and the “Percent Effect” value was -6.253%. For `COc1ccc(-c2c(C)nn3c(=N)c(C#N)n[nH]c23)cc1OC`, the “Percent Effect” value was 107.4%. For `O=C(c1ncoc1C1CCCO1)N1CCC2(CCCCC2)CC1` (centres undefined), the “Percent Effect” value was -6.426%. For `CC(=O)c1ccc(S(=O)(=O)NCC2CCN(c3cnccn3)CC2)cc1`, the “Percent Effect” value was 109.4%. `CC(C)CN1CCn2c(COCc3cccnc3)nnc2C1.O=C(O)C(F)(F)F.O=C(O)C(F)(F)F` was tested, and the “Percent Effect” value was -7.115%. `O=C(NC1CCCOc2cc(Cl)ccc21)c1ccc(=O)[nH]n1` (centres undefined) was tested, and the “Percent Effect” value was 103.9%. In the case of `Cc1nsc(N2CCCN(c3ccc(C#N)cn3)CC2)n1`, the “Percent Effect” value is reported as 7.107%. For `CC(NC(=O)CCCc1ccc(Cl)cc1)c1nnn[nH]1` (centres undefined), the “Percent Effect” value was -9.693%. With `CCc1cc(NC2CCN(Cc3ccccc3F)CC2)n2nccc2n1` the “Percent Effect” value was 21.54%. `CC(C)CN1C(=O)CO[C@@H]2CN(C(=O)N(C)C)C[C@H]21` was tested, and the “Percent Effect” value was 9.504%. With `Cc1cc(CNc2cccc(C(=O)N(C)c3ccccc3)c2)no1` the “Percent Effect” value was 2.006%. For `CC(C)(C(=O)NCCCC(N)=O)c1cccc(Br)c1`, the “Percent Effect” value was 6.793%. With `CC(C)C(=O)N1CCN(C(=O)c2cscn2)[C@H]2CS(=O)(=O)C[C@H]21` the “Percent Effect” value was 2.64%. In the case of `CCc1nccn1CCC(=O)N1CC[C@H](CO)[C@H](O)C1`, the “Percent Effect” value is reported as -12.26%. With `CNC(=O)c1cc2c(nc1NCC(C)C)CCN(c1ncccn1)CC2.O=C(O)C(F)(F)F` the “Percent Effect” value was -3.442%. In the case of `CN1CCOC[C@H]1c1nc(-c2ccccc2)c[nH]1`, the “Percent Effect” value is reported as 1.409%. With `CCN(CC)CCNc1c(-c2ccccc2)c(=O)c1=O` the “Percent Effect” value was 104.3%.
